# From PubChem BioAssay (NCI)
# About 83,000 compounds went through this panel and 20% of them were active in at least one assay; those are over-represented in the sample as a whole.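 Activity criterion: percent growth below 10, measured after cells in 96-well plates were exposed to a single compound concentration for 48 hours.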 Values without a mark were called inactive. Active and inactive are the calls of the source.
# Assays:
# Assay in all cases: NCI-60 one-dose screen, 48 h (100 = growth as untreated, 0 = no growth, -100 = all killed)
# Conditions in all cases: 10 µM unless noted
# [1] = tested on: DU-145 prostate
# [2] = tested on: K-562 leukemia
# [3] = tested on: MALME-3M melanoma
# [4] = tested on: MDA-MB-231 breast
# [5] = tested on: RXF 393 renal
# [6] = tested on: SF-268 CNS
# [7] = tested on: SF-295 CNS
# [8] = tested on: SF-539 CNS
# [9] = tested on: UACC-257 melanoma
# [10] = tested on: M14 melanoma
# [11] = tested on: HCT-15 colon
# [12] = tested on: HT29 colon
# [13] = tested on: SNB-75 CNS
# [14] = tested on: SNB-19 CNS
# [15] = tested on: U251 CNS
# [16] = tested on: PC-3 prostate
# [17] = tested on: SK-MEL-5 melanoma
# [18] = tested on: UACC-62 melanoma
# [19] = tested on: LOX IMVI melanoma
# [20] = tested on: SK-MEL-28 melanoma
Compound,growth [1],growth [2],growth [3],growth [4],growth [5],growth [6],growth [7],growth [8],growth [9],growth [10],growth [11],growth [12],growth [13],growth [14],growth [15],growth [16],growth [17],growth [18],growth [19],growth [20]
Nc1nc(N)c2c(n1)NC(c1sc(Cl)nc1Cl)CC(c1ccc3c(c1)OCO3)=N2 (stereo not drawn),35.3%,16.9%,28.8%,48.8%,-1.6% (active),38.8%,18.5%,-14.9% (active),39.2%,18.1%,23.9%,5.28% (active),-1.52% (active),36.8%,10.4%,48.8%,11%,40.1%,40.3%,57%
CS(=O)(=O)Nc1cc(-c2cc3ncc(C#N)c(Nc4ccc(Oc5ccccc5)c(Cl)c4)c3s2)cnc1Cl,48.1%,51.5%,74.5%,45.3%,15.9%,52.8%,38.4%,57.8%,68.2%,50.1%,37.2%,57.6%,39.2%,62.8%,44.6%,45.5%,52.5%,22%,25.9%,62.3%
Cc1cc(O)c(C2=NN(c3ccc(S(N)(=O)=O)cc3)C(c3ccc(Cl)cc3)C2)c(C)c1Cl (stereo not drawn),49.3%,21%,103%,59%,48.1%,61.7%,20.4%,79%,74.1%,39.1%,65.2%,55.1%,67.4%,89.8%,70%,12.1%,81.7%,53%,52.4%,76.3%
Cc1cc(C)c2c(NC(=O)Nc3ccc(Cl)c(Cl)c3)n[nH]c2n1,105%,91%,90.4%,104%,105%,103%,93.4%,112%,110%,109%,100%,96.9%,88.7%,101%,102%,103%,103%,103%,99.8%,104%
O=c1[nH]cnc2nc[nH]c12,170%,49.3%,110%,99%,107%,147%,93.8%,97.3%,117%,109%,107%,97.9%,90.8%,107%,103%,135%,102%,102%,98.4%,97.9%
COc1ccc(C(=O)/C=C/c2cn(-c3ccccc3)nc2-c2cccc(Nc3ccnc4cc(Cl)ccc34)c2)cc1,86.5%,85.9%,57.4%,70.8%,95.2%,89.3%,106%,103%,90.1%,110%,101%,104%,99.5%,93.2%,94.9%,87.4%,88.4%,,104%,95.3%
COc1ccc(C2=Nn3c(nnc3-c3ccc(Cl)cc3N)SC2)cc1,117%,102%,104%,85.7%,104%,106%,94.3%,102%,95%,107%,96.1%,110%,85.4%,101%,92.5%,95.1%,97.8%,86.6%,89.7%,97.8%
COC(=O)/C=C/c1cc(OC(C)=O)c2c(c1)[C@@H](C(=O)OC)[C@H](c1ccc(OC(C)=O)c(OC(C)=O)c1)O2,-9.78% (active),8.05% (active),48.7%,14.1%,37.1%,24.2%,23.9%,-23.9% (active),48.3%,2.76% (active),8.71% (active),11.8%,-3.49% (active),34.6%,18.1%,14.3%,-42.4% (active),,7.76% (active),
O=C(CCc1nc2sc3c(c2c(=O)[nH]1)CCC3)NCc1cn(-c2ccccc2)nc1-c1ccccc1,48.7%,84.6%,47.7%,11.4%,48.8%,65.3%,46.2%,83.3%,98.5%,74.5%,86%,83.3%,-59% (active),49.8%,44%,29.9%,72.5%,88.6%,44%,79.1%
C=C(C)c1ccc(/C=N/NC(N)=S)cc1,97.6%,89%,116%,96.8%,94.6%,109%,76.5%,99.2%,257%,87.2%,96%,86.1%,104%,97.3%,93.9%,100%,95.1%,88.9%,97.4%,109%
C=C1NC(=O)C(C(C)CC)NC(=O)C2CSCC(NC(=O)CCC(=O)O)C(=O)NC(Cc3ccccc3)C(=O)NC(C)C(=O)NC(CC(C)CC)C(=O)NC(C(=O)NC(Cc3ccccc3)C(=O)N3CCCC3C(=O)N2)C(C)OC(=O)C(CO)NC(=O)C(C(O)COC)N(C)C(=O)C(C(C)C)NC(=O)C(CC(C)CC)NC1=O (stereo not drawn),9.63% [6 µM] (active),9.39% [6 µM] (active),55.3% [6 µM],35.1% [6 µM],21.6% [6 µM],25.5% [6 µM],14.9% [6 µM],-6.71% [6 µM] (active),30.1% [6 µM],5.52% [6 µM] (active),15.8% [6 µM],4.74% [6 µM] (active),11.4% [6 µM],21.3% [6 µM],11.2% [6 µM],22.1% [6 µM],-44.8% [6 µM] (active),,15.1% [6 µM],60.2% [6 µM]
C[C@@H]1C[C@H](N)C[C@H](c2ccncc2NC(=O)c2ccc(F)c(-c3c(F)cccc3F)n2)C1,80.4%,11.4%,-20.6% (active),59.1%,23.2%,58.9%,71.9%,70.2%,-69.4% (active),-30.8% (active),52.4%,10.9%,40.5%,69.3%,42.6%,24.2%,-59.8% (active),25.3%,33.1%,12.2%
CCCCN(CCCC)CCCN=c1nc2c(c(N)n1-c1ccccc1)c(=S)n(-c1ccccc1)c(=S)n2-c1ccccc1,-100% (active),-90.3% (active),-91.5% (active),-89.1% (active),-67.7% (active),-94% (active),-100% (active),-97.7% (active),-73.1% (active),-86.3% (active),-73.3% (active),-63.3% (active),-94.2% (active),-87.4% (active),-100% (active),-70.8% (active),-100% (active),-99.4% (active),-89.7% (active),-100% (active)
Fc1ccc(-c2ccnc3nc(-c4ccncc4)nn23)cc1,101%,98.1%,114%,113%,105%,97.1%,111%,101%,111%,107%,103%,97.3%,90.1%,112%,104%,97.2%,106%,,100%,111%
NNC(=O)Cc1ccccc1,104%,56.6%,99.7%,83.7%,126%,86.4%,79.7%,92.5%,122%,74.5%,82.7%,101%,77.8%,93.1%,91.8%,56.9%,96.9%,,50.7%,108%
O=Cc1ccc2nc(C(Cl)(Cl)Cl)ccc2c1,102%,121%,91.4%,108%,94.7%,107%,97.2%,98.8%,103%,81.6%,101%,102%,99.9%,102%,92.8%,98.4%,95%,,96.1%,105%
